Reference: the supplement of paper PMC3484114
± gives the standard deviation.

Each compound was assayed on OVCAR-3-derived ovarian cancer stem-like cells (spheroids) (assay: cell growth relative to untreated control; higher = more growth (less inhibition)). Settings: 2.29 µM; 96 h.
Procedure, shortened: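 Stem-like cells derived from OVCAR-3 spheroids were dissociated with trypsin and seeded at 50,000 cells/mL in stem cell medium in ultra-low attachment 96-well plates, then preincubated for 24 h. Each compound was added at 2.29 uM to 4 replicate wells and left for 96 h at 37°C, 5% CO2. Viability came from TOX8 resazurin fluorescence (ex 560/em 590 nm) read after 4 h. Percent growth was expressed relative to untreated wells, after blank subtraction and removal of outliers by the Grubbs test.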

SMILES	cell growth [%]
CC[C@H](C)[C@@H]1NC(=O)[C@@H](NC(=O)c2c3nc4c(C(=O)N[C@@H]5C(=O)N[C@@H](C(C)C)C(=O)N6CCC[C@H]6C(=O)N(C)CC(=O)N(C)[C@@H](C(C)C)C(=O)O[C@@H]5C)ccc(C)c4oc-3c(C)c(=O)c2N)[C@@H](C)OC(=O)[C@H](C(C)C)N(C)C(=O)CN(C)C(=O)[C@@H]2CCCN2C1=O	10.9 ± 3.5
[Cl][Hg][c]1ccc2ccccc2c1	62.6 ± 8.8
CCC[CH2][Pb]([Cl])([CH2]CCC)[CH2]CCC	5.1 ± 5.5
O=c1[nH]c2ccccc2n1C1CCN(CCCC(c2ccc(F)cc2)c2ccc(F)cc2)CC1	90.6 ± 41
N[C@@H](CN(O)N=O)C(=O)O	105 ± 19
CC(C)C[C@H]1C(=O)N2CCC[C@H]2[C@]2(O)O[C@](NC(=O)[C@@H]3C=C4c5cccc6[nH]c(Br)c(c56)C[C@H]4N(C)C3)(C(C)C)C(=O)N12	90.6 ± 6.8
[O-][n+]1ccccc1[S-].[O-][n+]1ccccc1[S-].[Zn+2]	95.8 ± 7.8
COc1cc2c(cc1O)N=CC1CCC(O)N1C2=O (stereo unspecified)	93.8 ± 20
C1CN1c1nc(N2CC2)nc(N2CC2)n1	129 ± 82
O=C1N[C@@H]2C(=C[C@H](O)[C@@H](O)[C@H]2O)c2cc3c(c(O)c21)OCO3	111 ± 17
N#CC(NCc1cccc(CNC(C#N)c2ccccc2)c1)c1ccccc1 (stereo unspecified)	93.3 ± 30
COc1cc(C2c3cc4c(cc3C(O)C3COC(=O)C23)OCO4)cc(OC)c1OC (stereo unspecified)	31 ± 5.3
CCC[CH2][Sn]1([CH2]CCC)[S]CC[N]1S(=O)(=O)c1ccc(C)cc1	36.9 ± 13
CO[C@H]1Nc2c(ccc(C)c2O)C(=O)N2C=C(/C=C/C(N)=O)C[C@@H]12	12.8 ± 2.4
O=C([O][Hg][CH2]C1COC([CH2][Hg][O]C(=O)c2ccccc2)CO1)c1ccccc1 (stereo unspecified)	69.9 ± 76
CC1=CC(O)C(O)C2(C)C1CC1OC(=O)C(O)C3C(C)C(O)C4(O)OCC13C42 (stereo unspecified)	128 ± 36

SMILES	cell growth [%]
CCOC(=O)[C@H](CC(C)C)NC(=O)C(Cc1ccc(N(CCCl)CCCl)cc1)NC(C)=O (stereo partly specified)	73.3 ± 40
COc1cc([C@H]2c3cc4c(cc3C[C@@H]3COC(=O)[C@H]32)OCO4)cc(OC)c1OC	39.5 ± 18
CCOC(OC1=C(C#N)CCC1)C(C)[Se]c1ccccc1 (stereo unspecified)	147 ± 33
CC[C@@]1(O)C[C@H](O)c2c(O)c3c(c(O)c2[C@H]1C(=O)OC)C(=O)c1cccc(O)c1C3=O	49.5 ± 20
CCOC(OCC)C(CC)[Se]c1ccccc1[N+](=O)[O-] (stereo unspecified)	120 ± 21
CC[C@@]1(O)C[C@H](OC2CC(N(C)C)C(O)C(C)O2)c2c(O)c3c(c(O)c2[C@H]1OC1CC(N(C)C)C(O)C(C)O1)C(=O)c1cccc(O)c1C3=O (stereo partly specified)	58.8 ± 56
COC1C(C)OC(OC2CC(C)(O)Cc3cc4c(c(O)c32)C(=O)c2c(O)cc3c(c2C4=O)OC2OC3(C)C(O)C(N(C)C)C2O)C(OC)C1(C)OC (stereo unspecified)	8.5 ± 3.2
O=[N+]([O-])c1ccc2c(c1)/C(=N/N=C1c3ccccc3Cc3ccccc31)c1cc([N+](=O)[O-])cc([N+](=O)[O-])c1-2	57.1 ± 34
Cc1c(N)nc([C@H](CC(N)=O)NC[C@H](N)C(N)=O)nc1C(=O)N[C@H](C(=O)N[C@H](C)[C@@H](O)[C@H](C)C(=O)N[C@H](C(=O)NCCc1nc(-c2nc(C(=O)NCCC[S+](C)C)cs2)cs1)[C@@H](C)O)[C@@H](OC1OC(CO)C(O)C(O)C1OC1OC(CO)C(O)C(OC(N)=O)C1O)c1cnc[nH]1 (stereo partly specified)	53 ± 10
C/C(=N\N=C(/[Se])N1CC2CCC(CC2)C1)c1ccccn1	7.7 ± 2.4
COc1ccc(O)c2c(=O)c3c(OC)cc4c(c3oc12)[C@@H]1C=CO[C@@H]1O4	90.1 ± 25
CC(=O)[O][Sn]([CH2]c1ccccc1)([CH2]c1ccccc1)[CH2]c1ccccc1	112 ± 25
CC1=CC23C(COC(=O)C24CO4)C(C(=O)O)=CC3C1C.NCc1ccccc1 (stereo unspecified)	74.5 ± 29
Cc1ccc(N=Nc2c(O)ccc3ccccc23)cc1	74.1 ± 8.8
S=C=NCc1ccccc1	109 ± 28
